Bioassay records from PubChem BioAssay.
The list is not random: actives were taken first. Their share in the collection is about 17%.
DT40 TDP1 no CPT – qHTS for Inhibitors of human tyrosyl-DNA phosphodiesterase 1 (TDP1): qHTS in cells in absence of CPT. DT40 Tdp1-/- hTDP1 cells, no CPT, ATP luminescence, 48 h. 15% of 420,000 active. AID 686978, 2013. Potency, µM (highest dose often 46.2 µM), without a hit: top-dose activity change, negative = growth inhibition, actives largely listed as inhibitors; note: % is set by controls: 0 for no effect and ±100 for the full control effect; nearly all actives have a fitted effect of over 55% in size
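Luminescent ATP content (CellTiter-Glo) served as the growth readout. Knockout chicken DT40 cells expressing human TDP1 were exposed to compounds without camptothecin for a minimum 48 hr at 37 °C.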
DT40 TDP1 CPT – growth inhibition of DT40 Tdp1-/-;hTDP1 cells with camptothecin (screen for TDP1 inhibitors); chicken DT40 Tdp1-/-;hTDP1 cells + 20 nM CPT, ATP luminescence, 48 h; Potency, µM (series often up to 46.2 µM), without a hit: at the top dose activity change, negative = growth inhibition, actives largely listed as inhibitors; 12% of 420,000 active; note: % is set by controls: 0 for no effect and ±100 for the full control effect; nearly all actives have a fitted effect of over 55% in size
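Chicken DT40 Tdp1-/- cells complemented with human TDP1, 400 cells/well, exposed to compounds plus 20 nM camptothecin for at least 48 h at 37 C; viability read as ATP content by CellTiter-Glo luminescence.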
HT1080 IDH1KD tx – HT-1080 IDH1 knockdown cell toxicity (counter line); HT-1080 IDH1 knockdown viability, ATP luminescence, 48 h; Potency, µM (doses to about 46.1 µM), for the others: top-dose activity, negative = toxicity, usual class: cytotoxic; 2% of 360,000 active; AID 686971;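 note: 0% = DMSO wells and -100% = cell-free medium wells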
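Knockdown cells (IDH1KD HT-1080) received compounds 2 h after plating at 750 cells/well and were kept 48 h at 37 °C in 5% FBS RPMI. A CellTiter-Glo luminescence read gave % activity for curve fitting.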
TGFb inhibitor – inhibitors of TGF-b signaling. HepG2 CAGA-GFP TGF-b/SMAD3 reporter, GFP fluorescence, 18 h; TGF-beta stimulated, 500 pg/mL final. Potency, µM (series often up to 46.1 µM), for inactives: at the highest dose activity, negative = inhibition, hits mostly inhibitors. 1.2% of 410,000 active; note: % is set by controls: 0 for no effect and ±100 for the full control effect; nearly all actives have a fitted effect of over 65% in size
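HEPG2 CAGA-GFP reporter cells (1000/well, DMEM with 1% FBS) received compounds, then recombinant TGF-beta at 500 pg/mL final for 18 hours at 37 degrees C. Per-cell GFP summed per well was normalised to unstimulated and stimulated DMSO controls before curve fitting.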
HT1080NT lethal – kills 2HG-producing HT-1080-NT fibrosarcoma cells; Potency, µM (top dose mostly 46.1 µM), inactives show at the top dose activity, negative = less viability, usual class: cytotoxic; 1.6% of 360,000 active; AID 686970; HT-1080-NT fibrosarcoma viability, CellTiter-Glo ATP luminescence, 48 h;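 note: NT is the 2HG producing partner of a matched IDH1 knockdown line; 0% = DMSO-treated cells and -100% = media-only wells without cells; nearly all actives have a fitted effect of over 55% in size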
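Viability by CellTiter-Glo luminescence after 48 h compound exposure at 37C of HT-1080-NT cells (750/well, RPMI, 5% FBS). % activity scaled between DMSO wells and medium-only wells, then curve-fitted and categorized by curve class.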
HepG2 tox – kills HepG2 cells in TGF-b inhibitor counter-screen | HepG2 CAGA-GFP viability, ATP luminescence, 18 h | AID 588856 | 0.76% of 410,000 active | Potency, µM (titrated, usually from 46.1 µM), without a hit: top-dose activity change, negative = cytotoxicity, hits mostly cytotoxic
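CellTiter-Glo luminescence gave cytotoxicity after 18 hours at 37 degrees C. The cells were HepG2 CAGA-GFP in 1% FBS DMEM, stimulated with 500 pg/mL TGF-beta after compound addition. %Activity was normalised to no-cell wells (complete cell-killing) and DMSO (no toxicity), and curves were fitted and classified.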
Active calls of the source: *; ? = inconclusive; . = not tested or not shown; + = active, no number; [ ] = remark or other dose. Calls come from the whole dose curve; as a rule, active = well fitted curve in the direction sought with a large enough effect; inconclusive = small, poorly fitted or top-dose-only effect, or another doubt; inactive = no such curve, though single readings can be large; an effect the other way counts as inactive or inconclusive. Potency is the fitted concentration of half-maximal effect.

SMILES	DT40 TDP1 no CPT	DT40 TDP1 CPT	HT1080 IDH1KD tx	TGFb inhibitor	HT1080NT lethal	HepG2 tox
COc1ccc(-c2cc(C(=O)OCC(=O)c3ccc(C)cc3)c3cccc(Cl)c3n2)cc1	?	?	.	21%	.	-38%
COc1cc(C(=O)NCC(c2ccco2)N2CCCC2)ccc1OCc1ccc(Cl)cc1Cl (configuration not stated)	23µM*	?	?	?	?	-102%
CC(=O)N1CCCc2cc(S(=O)(=O)N3CCC(C(=O)N(Cc4ccccc4)C(C)C)CC3)ccc21	?	23µM*	.	?	.	-49%
COc1ccc(OC2CCN(S(=O)(=O)c3ccc(F)cc3)CC2)cc1	-15%	13%	8%	-11%	-8%	-5%
O=C1c2ccccc2C(Nc2ccc(-c3nc4ccccc4[nH]3)cc2)N1Cc1ccco1 (configuration not stated)	18µM*	?	-14%	-7%	-4%	-21%
O=C(NCc1cccs1)c1ccc(-c2ccc(F)c(F)c2)c2ccoc12	10µM*	12µM*	?	0%	?	-22%
COc1ccc2[nH]c(=O)c(-c3noc(-c4ccccc4)n3)cc2c1	18µM*	21µM*	-25%	0%	-11%	4%
CC(C)Cn1c(=O)c(C(=O)Nc2ccncc2)c(O)c2ccccc21	4.1µM*	2.9µM*	0%	-30%	-3%	-18%
CCOc1ccc(C2=CC(=O)C[C@H](c3ccc(OC)cc3)C2)cc1	-20%	-25%	3%	-5%	0%	-22%
CSCCOC(=O)C1=C(C)NC(=O)NC1c1ccc2c(c1)OCO2 (configuration not stated)	21%	0%	4%	-5%	0%	-17%
CCCCCCCCCCCCCC(=O)OC(C)C	-3%	3%	.	.	.	.
S=c1[nH]nc(-c2cc(-c3ccccc3)n[nH]2)n1/N=C/C(Br)=C/c1ccccc1	2.6µM*	2.9µM*	5.8µM*	11µM*	7.3µM*	-27%
O=C(CSc1nc2ccccc2c(=O)[nH]1)c1ccc(O)c(O)c1	-13%	-26%	2%	-27%	-2%	-28%
COc1cccc(C=NNC(=S)NN=Cc2cccc(OC)c2OC)c1OC	4.1µM*	4.6µM*	3%	-4%	-2%	2%
CC1(C)N=C(SCC(=O)Nc2ccccc2)C(c2ccc(Cl)cc2)=N1	15µM*	23µM*	-24%	-30%	-16%	-8%
COC(=O)c1ccc(NC(=O)CN(Cc2ccccc2)S(=O)(=O)c2ccc(C)cc2)cc1	?	?	.	-25%	.	-31%
Cc1sc2nc(CN(Cc3cccs3)C(=O)C3CC3)[nH]c(=O)c2c1C	9.2µM*	16µM*	-1%	-2%	-1%	1%
C=CCn1c(SCCN2C(=O)c3ccccc3C2=O)nc2scc(-c3ccccc3)c2c1=O	?	?	9%	2%	12%	-27%
CCOC(=O)c1nn(-c2ccc(Br)cc2)cc1C(=O)c1cccc2ccccc12	16µM*	8.2µM*	?	-3%	5%	4%
O=C(c1cnn(-c2nccc(-c3ccccc3F)n2)c1C1CC1)N1CCCCC1c1cccnc1 (configuration not stated)	21µM*	4%[9.04 µM]	.	.	.	.
OC(CNCc1ccc(F)cc1)(c1ccccc1)c1ccc(F)cc1 (configuration not stated)	?	?	-15%	0%	-6%	-37%
COc1cc(NC(=O)c2cccc(Cl)c2Cl)ccc1NC(=O)c1cc2ccccc2o1	2.6µM*	5.2µM*	.	-14%	.	-18%
COc1ccc(S(=O)(=O)NCC(c2ccco2)S(=O)(=O)c2ccc(C)cc2)cc1C (configuration not stated)	?	?	.	10µM*	.	-5%
CCCc1cc(C(=O)NC(C)C2CCCO2)cs1 (configuration not stated)	10%	5%	9%	0%	?	2%
CC1CCc2cc(F)ccc2N1C(=O)C1(C)CC1(Cl)Cl (configuration not stated)	?	-19%	-14%	12%	0%	-5%
SMILES	DT40 TDP1 no CPT	DT40 TDP1 CPT	HT1080 IDH1KD tx	TGFb inhibitor	HT1080NT lethal	HepG2 tox
Cc1ccc(NC(=O)CSc2ccc(Br)cc2)cc1S(=O)(=O)N1CCOCC1	26µM*	18µM*	-4%	-14%	-29%	0%
COCc1cc(C)nc2sc3c(c12)NC(c1ccc(NC(C)=O)cc1)N(c1ccc(C)cc1)C3=O (configuration not stated)	?	?	.	-15%	.	-2%
CSc1ncc(C(=O)NCc2ccc(F)cc2)c(-c2ccccc2)n1	+	-13%	.	-7%	.	-10%
COC(=O)[C@]12CCCCC=C1N(CCc1ccc(OC)c(OC)c1)C(=O)[C@H](CC(=O)NCC1CCCCC1)C2	?	?	-17%	.	-14%	.
CC(C)CC(N)c1csc(Nc2ccc(C(=O)c3ccccc3)cc2)n1 (configuration not stated)	16µM*	?	-21%	18µM*	?	16µM*
CC(C)(C)OC(=O)NCCCCCc1nnc(SCc2ccc(F)cc2)o1	23µM*	?	-30%	-9%	-26%	-179%
COC(=O)c1ccc(-c2ccc(/C=N/N3C(=O)C4C5C=CC(C6CC56)C4C3=O)o2)cc1 (configuration not stated)	18µM*	?	-3%	2%	-3%	-7%
O=C(Nc1ccc(Cl)cc1)C1CCCN(c2ncnc3c2nc2n3CCCCC2)C1 (configuration not stated)	18µM*	23µM*	?	?	?	-3%
COc1ccccc1CNS(=O)(=O)c1cc(C(=O)NCC2CCCO2)c(Cl)cc1Cl (configuration not stated)	-22%	-7%	0%	12%	6%	3%
Cc1onc(-c2ccccc2Cl)c1C(=O)OCC(=O)N1CCCc2ccccc21	?	?	-7%	-5%	-27%	0%
O=C1CCN(CCc2ccccc2)CCN1[C@H](CO)c1ccccc1	-15%	-23%	2%	4%	0%	3%
COc1ccc(C)cc1NC(=O)c1cn(C)c(=O)c2cc(OC)c(OC)cc12	-20%	-19%	.	-1%	.	2%
Cc1c(C(=O)N2CCN(c3ccccn3)CC2)sc2ncnc(N3CCN(c4ccccc4)CC3)c12	12µM*	?	-5%	2%	-9%	-20%
CN(CC(=O)Nc1ccccc1C(F)(F)F)C(=O)COc1cccnc1[N+](=O)[O-]	2%	1%	10%	0%	1%	-10%
CCc1nn(C(CC)C(=O)NCc2ccc(OC)c(OC)c2)c(=O)c2cc3oc(C)cc3n12 (configuration not stated)	9.2µM*	16µM*	.	?	.	-27%
COc1cccc(NC(=O)COc2ccccc2C(=O)Nc2ccccc2)c1	?	?	-10%	.	-8%	.
N=c1c2c(-c3ccccc3)c(-c3ccccc3)n(Cc3ccco3)c2ncn1CCO	6.5µM*	7.3µM*	18µM*	?	18µM*	-100%
